Experimental data reported in the supplement of paper PMC4723716.
± gives the uncertainty stated by the source. In all, about 9,900 compounds were measured (“viability index relative to DMSO control”: median about 1, lowest 2% from about 0.85 on). This is one part of a sample in which the lowest values are shown more often than they occur.

System: Plasmodium falciparum NF54 stage V gametocytes
Experiment: viability index relative to DMSO control (fraction); higher = less gametocyte killing
Conditions: 2.5 µM, incubation time: 72 h
In short: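 P. falciparum NF54 stage V gametocytes (serum-free medium, 0.75% gametocytemia, 1.25% hematocrit) were exposed to compound at 2.5 µM for 72 hr at 37°C under low oxygen, then stained with MitoTracker Red CMXRos and saponin for one to two hours. Red particles of 20–70 µm2 in one field per well were counted, and the viability index is that count scaled to the plate mean of solvent-only wells.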

[1] = library set: Broad Institute DOS
[2] = library set: Broad Institute Blood Stage

SMILES | viability index [1] | viability index [2]
COC(=O)C[C@@H]1CC[C@H]2[C@@H](COc3ccc(NS(=O)(=O)c4ccc(C)cc4)cc3C(=O)N2C)O1 | 1.07 ± 0.083 | –
COc1ccc2c3c([C@@H](CO)NC[C@]33CCN(Cc4ccncc4)CC3)n(C)c2c1 | 1.01 ± 0.045 | –
O=C(Cc1ccccc1)N1CC(=O)N2[C@H](CO)[C@H](c3ccc(C#CCc4ccccc4)cc3)[C@H]2C1 | – | 0.699 ± 0.1
C[C@@H]1CN([C@@H](C)CO)C(=O)c2cccc(NC(=O)C3CCOCC3)c2O[C@@H]1CN(C)C(=O)Nc1cccc2ccccc12 | 0.974 ± 0.06 | –
Cc1noc(C)c1NC(=O)N(C)C[C@@H]1OCc2cn(nn2)CCCC(=O)N([C@H](C)CO)C[C@@H]1C | 1.08 ± 0.1 | –
COc1ccc2c3c([nH]c2c1)[C@H](CO)N(C[C@]31CCN(Cc2ccncc2)CC1)C(=O)CC1CC1 | 0.934 ± 0.098 | –
COc1ccc(cc1)S(=O)(=O)N1C[C@@]2(C1)CN([C@H](CO)c1c2c2ccc(OC)cc2n1C)C(=O)CN(C)C | 0.841 ± 0.028 | –
COc1ccc2c3c([C@@H](CO)N(Cc4ccncc4)C[C@]33CN(C3)C(=O)Nc3cccc(F)c3)n(C)c2c1 | 1 ± 0.16 | –
COc1ccc(S(=O)(=O)Nc2ccc3c(c2)CC(=O)N([C@H](C)CO)C[C@H](C)[C@@H](CN(C)Cc2ccc(C(=O)Nc4ccccc4N)cc2)O3)cc1 | 1 ± 0.027 | –
COc1ccc(-c2ccc3c(c2)[C@H]2[C@H](CCN2C(=O)c2cccc(F)c2)[C@@H](CO)N3)cc1 | 0.942 ± 0.075 | –
COc1ccc2c3c([C@H](CO)N(Cc4nccs4)C[C@]33CCN(CC4CCCC4)CC3)n(C)c2c1 | 0.841 ± 0.028 | –
N#Cc1cccc(-c2ccc([C@@H]3[C@@H](CO)N4CCCCN(Cc5ccccc5F)C[C@H]34)cc2)c1 | 0.889 ± 0.028 | –
C[C@H]1CN([C@@H](C)CO)C(=O)c2cccc(NS(C)(=O)=O)c2O[C@@H]1CN(C)Cc1ccc(-c2ccccc2)cc1 | 1 ± 0.078 | –
C/C=C/c1cccc(-c2nc(C(=O)Nc3nccs3)cc3c2[C@@H](CCO)N(C(=O)NC(C)C)C3)c1 | 0.867 ± 0.035 | –
C[C@@H]1CN([C@H](C)CO)C(=O)c2ccccc2-c2ccccc2CO[C@@H]1CN(C)Cc1cccc(C(=O)O)c1 | 0.958 ± 0.11 | –
O=C(C1CCCCC1)N1C[C@@H]2N[C@H](C1)[C@H]2c1ccc(-c2ccccc2F)cc1 | 1.08 ± 0.092 | –
CN(C)C(=O)c1cccc(-c2ccc([C@@H]3[C@@H]4CN(Cc5ccccc5F)C[C@H]3N4)cc2)c1 | 0.977 ± 0.016 | –
COc1ccc(S(=O)(=O)Nc2ccc3c(c2)CC(=O)N([C@@H](C)CO)C[C@H](C)[C@H](CN(C)Cc2ccc(C(=O)Nc4ccccc4N)cc2)O3)cc1 | 0.993 ± 0.024 | –

SMILES | viability index [1] | viability index [2]
CCCC#Cc1cnc2c(c1)C(=O)N([C@H](C)CO)C[C@@H](C)[C@H](CN(C)C(=O)Nc1cc(F)ccc1F)O2 | 0.822 ± 0.058 | –
COc1ccc2c3c([C@H](CO)NC[C@]33CCN(Cc4ccc(cc4)-c4ccccn4)CC3)n(C)c2c1 | – | 0.835 ± 0.04
O=C(Nc1ccc(F)cc1)N1CC(=O)N2[C@H](CO)[C@H](c3ccc(-c4cccc(F)c4)cc3)[C@H]2C1 | 1.05 ± 0.019 | –
CCCNC(=O)N1[C@H](CO)[C@H](c2ccc(C#Cc3cccc(F)c3)cc2)[C@@H]1C#N | 1.09 ± 0.027 | –
CN1C(=O)c2cc(NC(=O)c3ccc4c(c3)OCO4)ccc2OC[C@H]2O[C@@H](CC(=O)O)CC[C@@H]21 | 1.11 ± 0.071 | –
O=C(Cc1ccncc1)NCC[C@H]1CC[C@H](NS(=O)(=O)c2ccccc2Cl)[C@H](CO)O1 | 1.09 ± 0.031 | –
Cc1noc(C)c1S(=O)(=O)Nc1ccc2c(c1)C(=O)N([C@@H](C)CO)C[C@@H](C)[C@@H](CN(C)C(=O)Nc1cccc3ccccc13)OCCCC[C@@H](C)O2 | 0.893 ± 0.066 | –
CN(C)C(=O)c1cccc(-c2ccc([C@H]3[C@@H]4CN(Cc5ccccc5F)C[C@H]3N4)cc2)c1 | 1.05 ± 0.084 | –
COC(=O)C[C@@H]1C[C@@H]2c3cc(NC(=O)c4ccc5c(c4)OCO5)ccc3O[C@@H]2[C@H](CO)O1 | 0.991 ± 0.033 | –
COc1ccc(NC(=O)N2C[C@@]3(C2)CN([C@H](CO)c2c3c3ccc(OC)cc3n2C)C(=O)C2CCC2)cc1 | – | 0.841 ± 0.05
C[C@H](CO)N1C[C@H](C)[C@H](CN(C)C(=O)Nc2ccc(C(F)(F)F)cc2)Oc2c(NC(=O)c3ccc(-c4nccs4)cc3)cccc2C1=O | 1.04 ± 0.021 | –
O=C(c1ccccc1F)N1CC(=O)N2[C@H](C1)[C@@H](c1ccc(-c3ccc(F)cc3)cc1)[C@@H]2CO | – | 0.86 ± 0.04
C[C@@H]1CN([C@@H](C)CO)C(=O)c2ccccc2-c2ccccc2CO[C@@H]1CN(C)Cc1cccc2c1OCCCO2 | 1 ± 0.11 | –
O=C(C[C@@H]1C=C[C@@H](NC(=O)Nc2ccc3c(c2)OCO3)[C@@H](CO)O1)NCCCN1CCOCC1 | 1.02 ± 0.075 | –
O=C(Nc1ccccc1F)N1CCCCN2[C@@H](CO)[C@@H](c3ccc(/C=C/c4ccccc4)cc3)[C@@H]2C1 | 0.8892 ± 0.0057 | –
COc1ccccc1CN1C[C@@H](C)[C@H](OC)CN(C)C(=O)c2cc(NC(=O)Nc3ccccc3OC)ccc2OC[C@H]1C | 1.02 ± 0.091 | –
O=C(C[C@@H]1CC[C@@H]2NC[C@@H](O)COC[C@H]2O1)Nc1ccc(-c2ccccc2)cc1 | 1.06 ± 0.024 | –
